Data: PubChem BioAssay AID504834 (National Center for Advancing Translational Sciences (NCATS), 2011)
Out of some 320,000 compounds screened, about 22,000 (6.9%) were called active. Not shown: some 27% with an inconclusive outcome. Calls follow the shape of the dose curve; as a rule, active = well fitted inhibition curve with a large enough effect; inconclusive = small, poorly fitted or top-dose-only effect, or another doubt; inactive = no such curve, though single readings can be large or run the other way. For the sample, actives were picked, then their nearest neighbours and some compounds at random.

Test: Primary qHTS for delayed death inhibitors of the malarial parasite plastid, 96 hour incubation
Settings: P. falciparum luciferase reporter growth; series mostly up to 28.7 µM; activity change, negative = inhibition: at the top concentration
Method in brief: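 Luminescence readout: decreased luciferase signal marks inhibited growth of reporter-expressing P. falciparum in infected red cells (2% hematocrit, 0.05% parasitemia final), exposed to compound two generations (96 h, 37 C, 5% CO2).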
% is scaled to controls: 0 for no effect and ±100 for the full control effect; potency is read from the fitted curve at half-maximal effect.

Row | Structure (SMILES) | activity change, negative = inhibition | Potency
1 | CC1(C)O[C@@H]2[C@H](O1)[C@@H](CO)O[C@H]2n1c(N2CCCCC2)nc2c(N)ncnc21 | 8.05% (inactive) | –
2 | CC(=O)Oc1ccccc1C1=NN(C(C)=O)C(c2ccccc2)C1 (stereo not given) | -5% (inactive) | –
3 | O=C1COc2ccc(NC(=O)N3CCN(c4ccc(F)cc4)CC3)cc2N1 | 0% (inactive) | –
4 | CC(=O)N=c1ncn(CC(COC(C)=O)OC(C)=O)c2nc[nH]c12 (stereo not given) | – | 7.38 µM (active)
5 | CNS(=O)(=O)c1cccc(C(=O)NC2CCCc3ccccc32)c1 (stereo not given) | -8.59% (inactive) | –
6 | Cc1n[nH]c(C)c1S(=O)(=O)N1CCCC(C(=O)Nc2ccc(Br)cc2)C1 (stereo not given) | -16.5% (inactive) | –
7 | COc1cccc(-c2nn(-c3ccccc3)cc2/C=C(\C#N)C(=O)NCCCn2ccnc2)c1 | – | 1.65 µM (active)
8 | CCN(CC)c1ccc(S(=O)(=O)N2CCCCC2)cc1NC(=O)C1=COCCO1 | – | 10.4 µM (active)
9 | O=C(Nc1cccc(C(F)(F)F)c1)c1cnccn1 | 16.6% (inactive) | –
10 | C[C@@H]1O[C@@H](OC[C@H]2O[C@@H](Oc3c(-c4ccc(O)cc4)oc4cc(O)cc(O)c4c3=O)[C@H](O)[C@@H](O)[C@@H]2O)[C@H](O)[C@H](O)[C@H]1O | 41.3% (inactive) | –
11 | Cc1cc(N/N=C/c2ccccc2F)c2ccccc2n1 | 2.63% (inactive) | –
12 | CCOC(=O)N1CCN(C(=O)c2ccc(S(=O)(=O)Nc3cccc(C(F)(F)F)c3)cc2)CC1 | -11% (inactive) | –
13 | CCCCn1c(N)c(N(CC(C)C)C(=O)c2cccc(S(=O)(=O)N3CCN(C(C)=O)CC3)c2)c(=O)[nH]c1=O | -22.4% (inactive) | –
14 | O=C(NC1CCN(S(=O)(=O)c2ccc(F)cc2)CC1)c1ccccc1 | 12% (inactive) | –
15 | COc1ccc(-c2csc(Nc3ccc(O)cc3)n2)cc1 | 37.7% (inactive) | –
16 | CC(C)Cc1nnc(NC(=O)CCc2ccccc2)s1 | -25% (inactive) | –
17 | Cc1cccc(C)c1NC(=O)CS(=O)CC(=O)N1CCN(c2ccccc2)CC1 (stereo not given) | 36.4% (inactive) | –
18 | O=C(N/N=C/c1ccc([N+](=O)[O-])o1)c1cc([N+](=O)[O-])cc([N+](=O)[O-])c1O | -102% (inactive) | –
19 | Cc1ccc(Nc2nc(N3CCOCC3)nc(N3CCOCC3)n2)cc1Cl | -16.3% (inactive) | –
20 | CC(C)c1ccc(OCC(O)CN2CCN(c3ccccn3)CC2)cc1 (stereo not given) | 399% (inactive) | –
21 | O=C(NCCCc1ccccc1)C1CCC(CNc2c(N3CCCCC3)c(=O)c2=O)CC1 (stereo not given) | -25.3% (inactive) | –
22 | COc1ccc(CCNS(=O)(=O)c2cn(C)nc2C)cc1 | -3.77% (inactive) | –

Row | Structure (SMILES) | activity change, negative = inhibition | Potency
23 | NC(=O)CN1CCCC1c1ccc2c(c1)OCCO2 (stereo not given) | 37.4% (inactive) | –
24 | O=C(c1cccc(Cl)c1)N1CCN(Cc2ccccc2)CC1 | 23.5% (inactive) | –
25 | CC(C)C(=O)Nc1oc(-c2ccccc2)cc1C#N | – | 2.08 µM (active)
26 | C[C@@H](NC(=O)OC(C)(C)C)c1nnc(S(=O)(=O)Cc2ccccc2)o1 | 19.6% (inactive) | –
27 | CCCCN(C)CCCNC(=O)c1cc(-c2cccs2)nc2ccccc12 | -14% (inactive) | –
28 | Cn1c2c(c(=O)n(C)c1=O)C1c3ccccc3OCC1C(C)(C)O2 (stereo not given) | – | 1.65 µM (active)
29 | COCCN1C(=O)C(=O)/C(=C(/O)c2ccc(S(=O)(=O)N3CCCCC3)cc2)C1c1ccc(OC)c(OC)c1 (stereo not given) | – | 9.28 µM (active)
30 | O=C(NCc1ccc2c(c1)OCO2)c1sccc1Br | 23.1% (inactive) | –
31 | O=C(NCc1ccccc1)c1onc(CSc2nc3ccccc3[nH]2)c1C(=O)NCc1ccccc1 | – | 1.85 µM (active)
32 | COc1cccc(N(CC(=O)NC2CCCC2)C(=O)CCCC(=O)Nc2ccccn2)c1 | -25.1% (inactive) | –
33 | COc1cccc(/C=N/Nc2ccc(Cl)nn2)c1 | 19.8% (inactive) | –
34 | CCCCCCCCCCOC(=O)Cn1c(COc2cccc(OC)c2)[n+](C)c2ccccc21 | – | 3.29 µM (active)
35 | Cc1[nH]c2ccccc2c1C(=O)CN1CCCC(C)C1 (stereo not given) | -14.5% (inactive) | –
36 | CCOC(=O)C(C)n1cnc2c(nnn2-c2ccc(F)cc2)c1=O (stereo not given) | 79.2% (inactive) | –
37 | O=C(NNS(=O)(=O)c1ccccc1C(F)(F)F)c1cc2ncc(C(F)(F)F)cc2s1 | -1.47% (inactive) | –
38 | C=CCNC(=S)N/N=C/c1ccc(C)s1 | – | 4.65 µM (active)
39 | COc1ccccc1OCCNC(=O)CCNC(=O)c1ccccc1Cl | -22.2% (inactive) | –
40 | COc1ccc(/C=C/C(=O)Nc2ccc(C)cc2)cc1S(=O)(=O)N1CCOCC1 | – | 11.7 µM (active)
41 | CSc1cc(C)[nH]c(=O)n1 | 0% (inactive) | –
42 | O=c1c2ccccc2c(-c2ccccc2)nn1Cc1ccccc1 | -15.9% (inactive) | –
43 | COc1ccc(C2=NS(=O)(=O)N(C)C(C(=O)NC(C)c3ccccc3)=C2)cc1 (stereo not given) | 24.1% (inactive) | –
44 | CC(/C=N/NC(=O)c1cc(-c2ccc3ccccc3c2)n[nH]1)=C\c1ccco1 | 10.6% (inactive) | –

Row | Structure (SMILES) | activity change, negative = inhibition | Potency
45 | Cc1ccc(NS(=O)(=O)c2ccc3c(c2)CC(=O)N3)cc1Cl | 14% (inactive) | –
46 | CCc1noc(C)c1C(=O)Nc1nc(-c2ccccc2)cs1 | 50.8% (inactive) | –
47 | CC(C)=NN1C(=O)c2ccccc2NC1(C)C | 13.6% (inactive) | –
48 | CCC(C)NC(=O)C1c2ccccc2C(=O)N1Cc1ccccc1 (stereo not given) | 3.04% (inactive) | –
49 | Cc1cccc(NC(=O)CCn2c(=O)oc3ccccc32)c1 | -2.59% (inactive) | –
50 | CCn1cc(CN2CCC(n3nccc3NC(=O)CCCc3ccccc3)CC2)c(C)n1 | 83.5% (inactive) | –
51 | Cc1cccc(C(C)C)c1NC(=O)COC(=O)C1CC(=O)N(Cc2ccccc2)C1 (stereo not given) | 35.6% (inactive) | –
52 | C=CCN1C(=O)c2ccc(C(=O)N3CCC(C(=O)OCC)CC3)cc2C1=O | 61.5% (inactive) | –
53 | CSc1ccccc1NC(=O)C(C)N1C(=O)c2ccccc2S1(=O)=O (stereo not given) | 18.5% (inactive) | –
54 | COc1ccc(NS(=O)(=O)c2ccc(F)cc2F)cn1 | 36% (inactive) | –
55 | Cc1cccc(S(=O)(=O)CC(=O)Nc2nc(-c3ccccc3)cs2)c1 | -14.2% (inactive) | –
56 | CCCCn1c(SCC(=O)N2CCOCC2)nc2c1c(=O)n(C)c(=O)n2C | – | 11.7 µM (active)
57 | CCOc1ccc(CN2CCN(CCCc3ccccc3)C(CCO)C2)cc1 (stereo not given) | 32.4% (inactive) | –
58 | Cc1cc(=O)oc2c(C)c(OCC(=O)N3CCN(Cc4ccc5c(c4)OCO5)CC3)ccc12 | 11.4% (inactive) | –
59 | COCCCNc1nc2c(-c3cccc(C)c3)nnn2c2ccc(Cl)cc12 | 2.68% (inactive) | –
60 | O=C(O)C1=NN(c2c(F)c(F)cc(F)c2F)C(=O)CC1 | 20.6% (inactive) | –
61 | COc1ccc(C(=O)C2CCCN(Cc3ccc4nonc4c3)C2)c(C)c1 (stereo not given) | 3.69% (inactive) | –
62 | Cc1ccc(CNC(=O)c2cccc3c2C(=O)c2ccc(N4CCC(C)CC4)cc2S3(=O)=O)cc1 | 3.93% (inactive) | –
63 | O=C(c1cc(-c2ccc(O)cc2)on1)N1CCOCC1 | 276% (inactive) | –
64 | Cc1ccnc(N2C(=O)c3ccc([N+](=O)[O-])cc3C2=O)c1 | -15.9% (inactive) | –
65 | Cc1cccc(N2CCN(C(=O)CCS(=O)(=O)c3ccc4c(c3)NC(=O)C(C)S4)CC2)c1C (stereo not given) | 9.12% (inactive) | –
